The text below walks through data of the supplement of paper PMC12632987.

T1: USP38, Q8NB14
T1 chain: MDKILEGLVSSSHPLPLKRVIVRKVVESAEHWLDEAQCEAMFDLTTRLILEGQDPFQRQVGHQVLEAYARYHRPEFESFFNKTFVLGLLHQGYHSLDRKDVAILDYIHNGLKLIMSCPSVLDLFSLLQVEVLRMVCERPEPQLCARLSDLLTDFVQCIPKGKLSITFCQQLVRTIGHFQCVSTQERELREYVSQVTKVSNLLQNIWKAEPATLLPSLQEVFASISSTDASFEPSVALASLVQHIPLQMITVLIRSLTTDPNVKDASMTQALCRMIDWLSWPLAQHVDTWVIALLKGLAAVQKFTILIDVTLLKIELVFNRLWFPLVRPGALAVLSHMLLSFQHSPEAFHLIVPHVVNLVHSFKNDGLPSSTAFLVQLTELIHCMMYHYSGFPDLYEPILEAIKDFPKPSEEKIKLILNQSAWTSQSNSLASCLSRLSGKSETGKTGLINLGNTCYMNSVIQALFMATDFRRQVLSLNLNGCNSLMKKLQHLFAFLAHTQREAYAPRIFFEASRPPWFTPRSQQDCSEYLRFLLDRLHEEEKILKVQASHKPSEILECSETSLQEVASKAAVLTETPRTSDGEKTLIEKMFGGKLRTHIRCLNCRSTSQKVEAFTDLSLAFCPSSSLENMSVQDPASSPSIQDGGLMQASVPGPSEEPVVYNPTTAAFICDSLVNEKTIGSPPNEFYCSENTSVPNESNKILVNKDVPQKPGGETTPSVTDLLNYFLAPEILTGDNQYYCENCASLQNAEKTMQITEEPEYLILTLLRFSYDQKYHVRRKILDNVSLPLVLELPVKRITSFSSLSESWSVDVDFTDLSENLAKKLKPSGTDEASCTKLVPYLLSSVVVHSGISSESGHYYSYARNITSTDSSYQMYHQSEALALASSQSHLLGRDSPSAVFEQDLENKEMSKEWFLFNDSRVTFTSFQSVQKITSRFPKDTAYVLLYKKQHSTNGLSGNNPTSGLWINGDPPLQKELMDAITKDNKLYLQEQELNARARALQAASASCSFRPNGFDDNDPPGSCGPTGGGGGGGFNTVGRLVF

B1: usp_38_diff_out_17_60_247 (protein)
chain: SAEAEEIIERLKKRLEELEKRLEELEKRFEEAKKKGDKEELEKLLKEAKELIDEIADLLVELAKNSELIDPETFLELADRASELADRAFKLKQEIEKELA
B2: usp_38_diff_out_18_121_251 (protein)
chain: EAKKVAEEALKAAKEATKLAKELLKAIKEGKWEKAEKLDKELDKKIKEFGRLYQELRDLRSEDPEQTKPLLKEVEKEGDKMIDIYNEAGTALFLAEAERQ
B3: usp_38_diff_out_18_121_253 (protein)
chain: EAEKLAEEALKLAEKLKELSEELLKAIKEGDLEKAEKLKKEMEELLKELGRKYLELRDLRAEHPEETKELLKEVEKKANEAIDKYEKAERAYFEFLAEQA
B4: usp_38_diff_out_18_121_254 (protein)
chain: KAEELAKKALELAEEIEKLSKELLKAIKEGNKEKAEELRKKLDEKIRELGRLYQELRDLHAENPHETRELLKEVNEKANKAIDEREKAETAYFEFLAEQE
B5: usp_38_diff_out_17_60_246 (protein)
chain: SAEAEKIIKELEERLEELEKRLKELEKEFKKAKAAGDKAKLEALAKEAQALLDEIADLLVELAKNSEIIDPETFLELADRASELADRAFALLKEIQKELA
B6: usp_38_diff_out_18_14_255 (protein)
chain: SEELEKATISNLNSLKEDVKKDTERVIKLLEKNKDDPERVKRITERANRNLAGVRTYAEEVLKEAEEKGWEEVKKAAEELLKTVDEAKKKIEEKVKEVLA
B7: usp_38_diff_out_17_26_242 (protein)
chain: EAEERRREARERLERLREETERALEEIDRLIAEGKFEEARKLLEETVRKATEEMTEILELAADDPELMEEALRAWDEISDRLAARYRELQAAIAAAKAAA
B8: usp_38_diff_out_17_35_245 (protein)
chain: SLEEKERELLERTRRAAEEALRRARELLEAAKADPSQIDRYLAEARAVLDRFLAEAADILIEAAKLEIDAEVLQEIGDIIDRASDELQAILDELEALKAA
B9: usp_38_diff_out_18_14_256 (protein)
chain: SEELTKAEISNLESLKKSVKEDTERVIRLLEKNKDDPERVKRIYERAQRNLAGVETYAKEVLERAKKEGDEELAKAAEELLKEIEEARKRIEEKVKEVLA
B10: usp_38_diff_out_17_60_248 (protein)
chain: SAEAEAIIARLEARLEELERRLEELERRFEEAERRGDKAELEELLKELDELLGEIADLLVELAKNSELIDPETFLRLADRASELADRAFALRQRVQQALA
B11: usp_38_diff_out_17_26_243 (protein)
chain: SAEEKRKKARELLKKLKEESEKALEEIKKLIKEGKFEEAEKLLEETVKKVTETTLEILELAADDPELVEEVLEAYDEISDKLAQAYKELQKAKKEAAAKA
B12: usp_38_diff_out_18_14_257 (protein)
chain: SKELTEATISNLKSLKEDVKEDTERVIRLLEKNKDDPERVKRIYERAKRNLAGVEKYAKEVLKEAKENGDEELAKAAEELLKAVEEARERIEEEVKRVLA
B13: usp_38_diff_out_18_121_250 (protein)
chain: DGEELLRRLREALRRAEEKLRELEELLERAEEVSLEELRAALDAAADALGEAAALLREARRRLGPEYREELEEAERRLDELVDRYTELGTRLFLLEAERQ
B14: usp_38_diff_out_18_121_249 (protein)
chain: NPEELLEELRRALEEARRALEELEKLLENREEVSLEELREALRRAADALGRAAALLREARRRIGPEYREEIERAEKELDELVDRYTELGRELFLLEAERE
B15: usp_38_diff_out_17_26_241 (protein)
chain: SMEERRKEAEELLRRLEEETEKALEEIEKLIEEGKFEEARKLLDEAVDYATETATRILELAADDPELMDRALAVIGRIFDRLAEAYRRLEEARRRAEEEA
B16: usp_38_diff_out_17_26_244 (protein)
chain: SAEERNKKARELLEELKREAEKGLEEIRKLIEAGKFEEARKKLDELVTEVTERMLEILELAADNPELMEEALAAYDEISDAIAAAYRELQEARRAAAAAA

For this test, the target named is T1, USP38, Q8NB14. Kind of test: median log2 fold change of GCK-ALFA target abundance (FLAG IP / Myc IP barcode read proportion) (log2 ratio); each designed protein is fused to an ALFA-tag nanobody in HEK293 cells to bring the named protein to FLAG-tagged glucokinase (GCK); Myc marks an untargeted standard; higher = target protein stabilised (more abundant). Conditions: target protein: 3xFLAG-MCP-GCK-ALFA reporter; HEK293 landing pad (RPLP). A digest of the protocol:
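An ALFA-nanobody-fused binder library was recombined into HEK293 landing-pad cells and induced with 2 μg mL^−1 doxycycline. Cells were transfected with a plasmid expressing a FLAG-tagged target and a Myc-tagged standard. After 48 h, lysates underwent anti-FLAG and anti-Myc immunoprecipitation, and circular RNA barcodes were reverse transcribed, amplified and sequenced. Target abundance is the per-binder median log2 ratio of FLAG to Myc barcode read proportions. Barcodes needed ≥10^−7 proportion in both replicates, binders ≥3 barcodes per replicate, and a 10^−6 pseudocount was added; the two replicates were pooled.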
On to B1, for which the “median log2 fold change” value came out at 0.108.

For B2, the “median log2 fold change” value was -0.563.

B3: the “median log2 fold change” value was -1.1.

Turning to B4, the “median log2 fold change” value is -0.478.

Take B5: the “median log2 fold change” value is -0.51.

B6: the “median log2 fold change” value came out at 0.0514.

Turning to B7, the “median log2 fold change” value amounted to 0.467.

With B8, the “median log2 fold change” value came to 0.015.

In the case of B9, the “median log2 fold change” value amounted to 0.00955.

Regarding B10, the “median log2 fold change” value was -1.11.

On to B11, for which the “median log2 fold change” value is -0.0758.

Take B12: the “median log2 fold change” value is 0.0724.

Take B13: the “median log2 fold change” value is -0.109.

As to B14, the “median log2 fold change” value is -0.0715.

Consider B15, for which the “median log2 fold change” value is -0.00366.

B16: the “median log2 fold change” value is -0.152.
